This passage reports Potency results from PubChem BioAssay (NCATS).

SMILES strings stand for the structures. Results filed as inconclusive are left out. Where a call stands in place of a potency, no number is given. The source made the active and inactive calls. The call rests on the fitted dose curve; in most records, active means well fitted inhibition curve with a large enough effect; inconclusive means small, poorly fitted or top-dose-only effect, or effect the other way; inactive means flat fitted curve, though single readings scatter.
Potency means the concentration at half of the fitted maximal effect.

The assay in a line: Quantitative high throughput screen for delayed death inhibitors of the malarial parasite plastid, 48 hour incubation (AID 488752). Further: nearly all actives have a fitted effect of over 65% in size. The settings on record: Plasmodium falciparum growth; series mostly up to 28.7 µM. The source says: NIH Molecular Libraries Probe Production Network [MLPCN]
NIH Chemical Genomics Center [NCGC]
Assay Provider: David Fidock and Eric Ekland, Columbia University
The goal of this screen is to discover new antimalarial compounds that act by inhibiting the development of the apicoplast in the malarial parasite Plasmodium falciparum. The biochemical processes that make this organelle essential for erythrocytic stage parasites are not well understood. However, antibiotics, such as azithromycin and tetracycline, which target the apicoplast translational machinery, have a potent antimalarial effect.
We have developed a cell-based assay that measures parasite growth based on the expression of an integrated copy of a firefly luciferase reporter. To detect small molecules that cause this 'delayed death' phenotype, erythrocytes infected with the luciferase-expressing parasites were incubated with compounds for either one or two generations, corresponding to 48 and 96 hours, respectively. Compounds that inhibit parasite growth in the second generation, but not the first, should be enriched in antimalarials that target the apicoplast. Growth inhibition is detected by a decrease in luciferase activity
Four microliters of culture medium (RPMI 1640 with 0.5% w/v Albumax (GIBCO), 24 mM sodium bicarbonate and 10 ug/mL gentamycin) were dispensed by a Multi-drop Combi into white solid 1536-well plates (Grenier) and 23 nL compound was added by a pin tool. Four microliters of infected erythrocytes (2% hematocrit, 0.1% parasitemia final concentration) in culture medium were dispensed and the plates incubated for 48 hours at 37 C in 5% CO2. Two microliters of luciferase detection reagent was added and luminescence was detected by a ViewLux (PerkinElmer) reader
`COc1cc2c(cc1C(F)(F)F)N(C(=O)Nc1cc(F)cc(-c3cccnc3)c1)CC2`: the Potency is 2.94 µM (active).
Take `NC(CCC(=O)NCS(=O)(=O)O)C(=O)O` (centres undefined): the Potency result was “inactive”.
With `COC(=O)c1c(-c2cc(OC)c(OC)c(OC)c2)c2ccnc(OCc3ncccn3)c2c(=O)n1Cc1ccnc(C)c1`, the Potency is 9.28 µM (active).
The result for `O=C(O)c1cc(=O)c2ccc(Cl)cc2[nH]1` reads “inactive”; that for `COc1[nH]c2ccc(F)cc2c1C(=O)OCC1CCN(CCNS(C)(=O)=O)CC1`, 11.7 µM (active).
As for `Cc1cccc(C)c1NC(=O)C[N+](C)(C)C`, the Potency entry was “inactive”.
As for `Cn1cnc2c(NC3CCCC3)ncnc21`, the entry is “inactive”.
The result for `CN(C)CCCCSC(=N)N` reads “inactive”; that for `CC(N)=NCc1cccc(CN)c1`, “inactive”; that for `NCCNS(=O)(=O)c1cccc2cnccc12`, “inactive”.
`C/C=C1\C(=O)CC2C3CCC4=CC(=O)CC[C@]4(C)C3CC[C@]12C` (some centres undefined): the Potency entry was “inactive”.
As for `NCCCCCCNS(=O)(=O)c1cccc2c(Cl)cccc12`, the entry is “inactive”; as for `COc1ccccc1NC(=O)Nc1nc(-c2cccnc2)nc2ccccc12`, “inactive”.
Regarding `O=C(Nc1cc(C(=O)Nc2ccc(S(=O)(=O)O)cc2S(=O)(=O)O)cc(C(=O)Nc2ccc(S(=O)(=O)O)cc2S(=O)(=O)O)c1)Nc1cc(C(=O)Nc2ccc(S(=O)(=O)O)cc2S(=O)(=O)O)cc(C(=O)Nc2ccc(S(=O)(=O)O)cc2S(=O)(=O)O)c1`, the Potency entry is “inactive”.
As for `O=C(OCCN1CCCCC1)c1c[nH]c2ccccc12`, the Potency result is “inactive”.
Take `C1CCC(N=C(NC23CC4CC(CC(C4)C2)C3)N2CCOCC2)CC1`: the Potency result was “inactive”.
For the compound `CCCCCCCCCCCCC/C=C/[C@@H](O)[C@@H](N)CO`, the Potency result was “inactive”.
For the compound `COc1ccc2c(c1)c(CC(=O)N1CCOCC1)c(C)n2C(=O)c1ccc(Cl)cc1`, the Potency entry was “inactive”.
As for `CCCn1c(=O)c2[nH]c(-c3ccc(OCC(=O)Nc4ccc(C#N)cc4)cc3)nc2n(CCC)c1=O`, the entry is “inactive”.
